# Sampled rows, rich in hits. Any-hit rate of the full collection: about 4.6%.
# D1 ag: activates the human D1 dopamine receptor | P21728 | HEK293 T-REx D1 cells, calcium flux, agonist mode | activation, % at 2 µM | 1% of 360,000 active | AID 504660
# Target sequence (P21728 whole entry, looked up): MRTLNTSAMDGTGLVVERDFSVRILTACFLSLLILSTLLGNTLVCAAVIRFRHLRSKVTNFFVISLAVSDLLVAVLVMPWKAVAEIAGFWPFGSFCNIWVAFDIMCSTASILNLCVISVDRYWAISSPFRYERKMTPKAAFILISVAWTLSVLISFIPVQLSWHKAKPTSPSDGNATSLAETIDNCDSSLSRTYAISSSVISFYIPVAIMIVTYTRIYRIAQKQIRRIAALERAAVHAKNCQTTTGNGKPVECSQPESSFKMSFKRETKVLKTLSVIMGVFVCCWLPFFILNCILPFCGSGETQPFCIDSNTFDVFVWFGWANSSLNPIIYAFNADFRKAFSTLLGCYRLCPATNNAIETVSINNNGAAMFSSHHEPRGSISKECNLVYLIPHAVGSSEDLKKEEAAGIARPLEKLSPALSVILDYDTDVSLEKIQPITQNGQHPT
#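 Inducible HEK293 T-REx D1 cells, force-coupled to calcium signalling, were plated at 4000 cells/well with tetracycline and held overnight at 30 C. After no-wash calcium dye loading, compound-evoked calcium rise over 180 s flagged agonists.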
# TRHR ag: agonists of human TRH receptor. P34981. TRHR cells, calcium flux fluo-8, FDSS agonist mode. activation, % at 2 µM. 0.18% of 360,000 active. AID 493084
#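 Steps: seed TRHR cells overnight; add fluo-8 no-wash Ca dye, RT 30 min–1.5 h; record 10 s baseline; pin-transfer compounds; monitor fluorescence 1 cycle/s for the agonist window. Calcium increases flag candidate agonists.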
# D1 antagonist: human D1 dopamine receptor antagonism | P21728 | activity change, negative = inhibition, % at 10 µM | 3.2% of 360,000 active | HEK293 TREx D1 cells, calcium flux, dopamine EC80; stronger effect = lower value; in the data active = activity change below about -30%
#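 Tetracycline-induced HEK293 Trex D1 cells, force-coupled to calcium, dye-loaded; compounds added and read 180 s, then EC80 dopamine added and calcium flux tracked kinetically another 180 s.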
# D1 potentiator: human D1 dopamine receptor positive modulation. 0.036% of 360,000 active. P21728. potentiation, % at 10 µM. HEK293 TREx D1 cells, calcium flux, dopamine EC20 potentiation; in the data active = potentiation above about 30%
# Epigenetic derep: regulators of epigenetic silencing causing reporter derepression in mouse cells | murine LDR cells, GFP reporter derepression, 30 h | Potency, µM (top dose mostly 53.9 µM), most hits filed as activators | 0.2% of 280,000 active | AID 1865; active = well fitted activation curve with a large enough effect; inconclusive = small, poorly fitted or top-dose-only effect; note: nearly all actives have a fitted effect of over 60% in size
#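 Derepression of a silenced CMV-GFP reporter in murine LDR cells is scored by enumerating GFP-positive cells with a laser-scanning microplate cytometer after 30 hours of treatment at 37 C.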
# TRHR enhancer: allosterically enhances the human TRH receptor. TRHR cells, fluo-8 calcium fluorescence, EC20 TRH enhancement. enhancement, % at 2 µM. 0.66% of 360,000 active; in the data active = enhancement above about 30%
#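 TRHR-expressing cells loaded with fluo-8 calcium dye were read kinetically (ex 480/em 530) during compound addition, then stimulated with an EC20 of TRH (10 nM final). Enhancement of the Gq-mediated intracellular calcium response was scored.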
# Hits are given with their value; 0 = inactive; ? = inconclusive; - = no result shown; ! = repeats disagree; [ ] = another dose, or the depositor's remark. Cut-off read from the data, not from the text of the source, unless noted: active = activation above about 30%; inactive = the rest.
SMILES,D1 ag,TRHR ag,D1 antagonist,D1 potentiator,Epigenetic derep,TRHR enhancer
COC(=O)C1(C(=O)OC)NOC2C(=O)N(N(C)c3ncc(C(F)(F)F)cc3Cl)C(=O)C21 (centres undefined),0,0,0,0,0,0
O=C(NCCN1CCN(c2ccccc2F)CC1)C1CCCN(S(=O)(=O)c2cnc[nH]2)C1 (centres undefined),0,0,-45.3,-,0,0
N#C/C(=C\c1ccc(-c2ccc(Br)cc2)o1)C(=O)NCCc1c[nH]c2ccccc12,0,0,-34,0,0,0
O=C(Cn1c(=O)nc(-c2ccccc2)c2cc(Cl)ccc21)N1CCN(c2ccc(F)cc2)CC1,0,0,0,0,0,0
CCCCNC(=S)N(Cc1ccco1)Cc1cc2cc3c(cc2[nH]c1=O)OCCO3,0,0,-46,0,0,0
CC1(C)S[C@@H]2[C@H](NC(=O)COc3ccccc3)C(=O)N2[C@H]1C(=O)O,-,-,-,-,0,-
Cc1ccc(C(C(=O)NC2CCCCC2)N(Cc2ccccc2)C(=O)Cc2c[nH]c3ccccc23)o1 (centres undefined),0,0,-82,0,0,0
O=C1N/C(=C/c2ccc(N3CCOCC3)o2)C(=O)N1c1ccccc1,0,0,0,0,?,0
CCOC(=O)c1c(NC(=O)COC(=O)C2CCC2)sc(C(=O)N(C)C)c1C,0,0,-46,0,-,0
O=C1OC(C(=O)Nc2nccs2)Cc2ccccc21 (centres undefined),0,0,-40,0,0,0
C=C[C@@H]1c2cc(C)ccc2N(S(=O)(=O)c2ccc(C)cc2)[C@H](c2ccccc2C(F)(F)F)C1(C#N)C#N,0,0,-35,0,-,0
COc1ccc(Cl)cc1NC(=O)NCCc1c(C)nn(C)c1C,0,0,0,0,0,0
Cc1noc(C)c1S(=O)(=O)NC1CCN(Cc2ccccc2)CC1,0,0,-40.7,0,0,0
CN1CCN(c2ccc(S(=O)(=O)N3CCCCC3)cc2NC(=O)c2ccc3ccccc3c2)CC1,0,0,-50,0,0,0
Cc1ccccc1C(=O)Nc1cc(S(=O)(=O)N2CCCCC2)ccc1N1CCN(C)CC1,0,0,0,0,0,0
O=C(CC1NCCNC1=O)Nc1ccc(F)c(Cl)c1 (centres undefined),0,0,0,0,0,0
O=C(CCSc1nnc2ccc3ccccc3n12)Nc1ccc(F)cc1,0,0,0,0,0,0
COc1ccc(OC2C=CC(C#Cc3ccc(F)cc3F)OC2CO)cc1 (centres undefined),-,-,-,-,0[10.1 µM],-
CC(C(=O)NCCSCc1cccc(Cl)c1)N(c1ccccc1)S(C)(=O)=O (centres undefined),0,0,-32.2!,0,0,0
CCOc1ccc(CNC(=O)c2ccc(Sc3ccc(C)cc3)c(N)c2)cc1OC,0,0,0,0,0,0
COc1ccc(CNC(=O)c2ccc(-c3nc(CSc4ccc(C)cc4)c(C)o3)cc2)c(OC)c1,0,0,0,0,0,0
O=C(N/N=C/c1ccc(OC(=O)c2ccc([N+](=O)[O-])cc2)cc1)c1cccnc1,0,0,0,0,-,0
CC(=O)c1ccc(N=C2NC(=O)C(CO)(CO)S2)cc1,0,0,0,0,-,0
O=C(Nc1ccc(Cl)cc1)Nc1ccc(S(=O)(=O)Nc2ncccn2)cc1,0,0,-60,0,0,0
COc1ccc(S(=O)(=O)c2c(Nc3c(C)cccc3C)sc(C(=O)c3ccc4c(c3)OCO4)c2N)cc1,31.4,0,0,0,0,0
SMILES,D1 ag,TRHR ag,D1 antagonist,D1 potentiator,Epigenetic derep,TRHR enhancer
Oc1ccccc1-c1nnc(-c2ccc(C(F)(F)F)cc2)o1,0,0,0,0,0,0
CSc1ccc(CCNC(=O)Cn2ncn3c(cc4ccccc43)c2=O)cc1,0,0,0,0,0,0
COc1ccc(CCNC(=O)c2ccc3c(c2)N(Cc2ccccc2C)C(=O)c2ccccc2S3)cc1OC,0,0,0,0,0,0
COC(=O)[C@@]1(Cc2ccccc2)[C@H]2c3cc(C(=O)N(C)C)n(Cc4ccc(S(C)(=O)=O)cc4)c3C[C@H]2CN1C(=O)c1ccccc1,-,-,-,-,0,-
CS(=O)(=O)N1CCCC(C(=O)Nc2ccccc2)C1 (centres undefined),0,0,0,0,-,31.6
CC(OC(=O)CCCN=C1NS(=O)(=O)c2ccccc21)C(=O)Nc1ccc(F)c(F)c1F (centres undefined),32.8,0,0,0,-,0
O=C(NCc1ccc2c(c1)OCO2)c1ccc(CS(=O)(=O)Cc2cccc(Cl)c2)o1,0,0,0,0,0,0
COc1ccccc1N1CCN(S(=O)(=O)c2ccc(F)cc2)CC1,0,0,0,0,0,0
COc1ccc(N2CCN(S(=O)(=O)c3ccc(OC)c(-c4noc(C)n4)c3)CC2)cc1,0,0,0,0,5µM,0
COc1ccc(C)cc1-n1cnc2cc(C(=O)NC3CCCCCC3)ccc21,0,0,0,0,0,0
CCn1c2ccccc2c2n[nH]c(=S)nc21,0,0,0,0,-,0
O=C(NCc1ccccc1Cl)c1cnc2sc(N3CCCCC3)nn2c1=O,0,0,0,0,0,0
CCOc1ccc(OCCC(=O)OCC(=O)Nc2ccc3c(c2)OCO3)cc1,0,0,-53,0,-,0
COc1ccc(-c2cn3nc(N4CCCC(C(=O)Nc5ccccc5OC)C4)sc3n2)cc1 (centres undefined),0,0,0,0,0,0
Cc1ccc2c(c1)N(C(=O)C1CCN(S(=O)(=O)c3c(C)noc3/C=C/c3ccccc3F)CC1)CCO2,0,0,-39,0,0,0
CCCN(c1ccccc1F)S(=O)(=O)c1cc(-c2cc(C)no2)ccc1C,0,0,0,0,0,0
Cc1cccnc1N(C(=O)Nc1cccc(Cl)c1)C1=NCC(C)(C)S1,0,0,-31.2,0,0,0
N#CC(c1ccc(Cl)cc1)c1ncc(C(F)(F)F)cc1Cl (centres undefined),0,0,-51,0,0,0
CCC(C)[C@H](NC(=O)Nc1cccc(Cl)c1)C(=O)O (some centres undefined),31.0,0,0,0,0,0
CCOC(=O)c1nn(-c2ccc(C)cc2)c(=O)cc1OCC(=O)Nc1cc(C)ccc1OC,0,0,-42.4,0,-,0
CN(C)C(=O)N1CCC(C(=O)NCc2ccccc2)CC1,0,0,0,0,0,34.4
COc1ccccc1Nc1sc(C(=O)c2ccc(F)cc2)c(N)c1S(=O)(=O)c1ccc(C)cc1,31.9,0,0,0,0,0
CCc1ccc2oc(C(=O)Nc3nc(-c4ccccc4)ns3)c(C)c2c1,0,0,0,0,0,0
COC(=O)CC(NS(=O)(=O)c1cccs1)c1ccc2c(c1)OCO2 (centres undefined),0,0,-56,0,-,0
CC1CCCN(C(=O)COC(=O)/C=C/c2ccc(C(F)(F)F)cc2)C1 (centres undefined),0,0,-47,0,-,0
CN(C)S(=O)(=O)c1cccc(CSCc2cccc(S(=O)(=O)N(C)C)c2)c1,0,0,-36.1,0,-,0

# High-throughput results from PubChem.
